Screens: PubChem, National Center for Advancing Translational Sciences (NCATS)
Sampled rows, rich in hits. Any-hit rate of the full collection: about 2.4%.
D2 ag-1: Beta-Arrestin HTS for Positive Allosteric Modulators of the Human D2 Dopamine Receptor: Agonists; activation, % (no concentration beside the values); 0.084% of 360,000 active; DiscoveRx PathHunter D2 beta-arrestin, luminescence, 90 min; 100% = 57 uM dopamine signal; D(2) dopamine receptor (Homo sapiens), P14416; in the data active = activation above about 40%
Target sequence (P14416 whole entry, looked up): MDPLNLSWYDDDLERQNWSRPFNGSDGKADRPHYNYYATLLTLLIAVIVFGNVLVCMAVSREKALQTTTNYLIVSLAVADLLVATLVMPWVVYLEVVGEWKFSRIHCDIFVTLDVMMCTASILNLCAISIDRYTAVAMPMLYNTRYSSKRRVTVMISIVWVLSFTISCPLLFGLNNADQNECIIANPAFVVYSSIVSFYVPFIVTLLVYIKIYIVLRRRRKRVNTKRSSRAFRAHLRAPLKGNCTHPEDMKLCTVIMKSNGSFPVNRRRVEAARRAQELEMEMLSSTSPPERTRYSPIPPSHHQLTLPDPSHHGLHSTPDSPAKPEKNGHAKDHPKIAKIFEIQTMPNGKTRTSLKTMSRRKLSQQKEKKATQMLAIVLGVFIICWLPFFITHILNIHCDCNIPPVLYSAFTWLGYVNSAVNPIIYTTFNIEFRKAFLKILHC
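DiscoveRx PathHunter D2 beta-arrestin cells (2,100/well) attached overnight, then compound-stimulated 90 min at 37 C in HBSS/10 mM HEPES/0.1% Tween-20 buffer; beta-galactosidase complementation read by luminescence after 1 h at ambient temperature. Dopamine 57 uM final (EC100) as control.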
D2 PAM-1: HTS Assay for Positive Allosteric Modulators of the Human D2 Dopamine Receptor: Primary Screen for Potentiators; AID 485347, 2010; potentiation, % at 10 µM; HEK293 T-REx D2, calcium flux, EC20 dopamine potentiation; D(2) dopamine receptor (Homo sapiens), P14416; 0.34% of 340,000 active;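 active = potentiation over 3 SD above the plate norm, cut at about 30% in these data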
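Cells plated with tetracycline inducer and held overnight at 30 C; calcium dye loaded 30–90 min at room temperature; baseline taken, compound added and read 180 s; EC20 dopamine then added and read 180 s.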
D2 antag: HTS Assay for Allosteric Antagonists of the Human D2 Dopamine Receptor: Primary Screen for Antagonists; HEK293 TREx D2 cells, calcium flux, dopamine EC80; D(2) dopamine receptor (Homo sapiens), P14416; inhibition, % at 10 µM; 2% of 340,000 active; in the data active = inhibition above about 30%; inactive = below that, where a call was filed
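In this primary screen, negative modulation is detected by tracking calcium flux after an EC80 dopamine challenge in inducible HEK293 T-REx D2 cells preexposed to test compound for 180 s.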
D2 PAM-2: Beta-Arrestin HTS for Positive Allosteric Modulators of the Human D2 Dopamine Receptor: Potentiators; D(2) dopamine receptor (Homo sapiens), P14416; DiscoveRx D2 beta-arrestin cells, luminescence, 90 min; 100% = 57 uM dopamine signal; potentiation, % (test concentration not listed); 0.23% of 360,000 active; AID 624464, 2012; in the data active = potentiation above about 50%
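PathHunter D2 cells, attached overnight at 37 deg C, received compound in DMSO plus dopamine at EC20 (50 nM final) for 90 min at 37 deg C. Beta-arrestin recruitment was read as luminescence after 1 h with detection reagent at ambient temperature.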
D2 ag-2: HTS Assay for Allosteric Agonists of the Human D2 Dopamine Receptor: Primary Screen for Agonists; activation, % at 2 µM; AID 485358, 2010; D(2) dopamine receptor (Homo sapiens), P14416; 0.53% of 340,000 active; HEK293 T-REx D2 cells, calcium flux agonist mode;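 active = activation over 3 SD above normal in the single-dose calcium agonist read, cut at about 30% in these data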
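HEK293 Trex D2 cells, tetracycline-induced, o/n 30 C 5% CO2; no-wash Ca dye, RT 30–90 min; 10-cycle baseline, 23 nl cpd added, kinetic Ca read 180 s; agonist hits = positive Ca response.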
A number is an active result; – = inactive; · = not tested or not shown.

SMILES	D2 ag-1	D2 PAM-1	D2 antag	D2 PAM-2	D2 ag-2
Cc1cccc(CSc2nc3ccccc3c(=O)n2C)c1	–	–	35	–	–
CCn1c(CCc2ccccc2)nc2ccccc21	–	–	–	–	–
C=CC[C@@H]1C=C[C@H](O/N=C/[C@@H](NS(=O)(=O)c2ccc(C)cc2)[C@H](C)/C=C/CC(=O)OC)[C@@H](CO)O1	·	–	31.0	·	–
COc1ccc(Cl)cc1NC(=S)N1CCN(c2ncccn2)CC1	–	–	–	–	–
C(#Cc1ccccc1)CN1CCCCC1	–	–	–	–	–
Cc1ccc(CNc2ccc3c(c2)ncn3C(C)C)cc1	–	–	–	–	37
Cc1cccn2c(=O)nc(SCC(=O)N3CCCCCC3)nc12	–	–	31.1	–	–
CCC(=O)N1CCc2cc(Br)cc(S(=O)(=O)N3CCCC(C(=O)Nc4ccc(C(C)C)cc4)C3)c21 (stereo unspecified)	·	–	·	·	–
COc1ccc(-c2cc(C(F)(F)F)nc(N3CCN(C)CC3)n2)cc1	–	–	39.3	–	–
CCOc1ccc(N2CC(C(=O)NCCc3ccc(S(N)(=O)=O)cc3)CC2=O)cc1 (stereo unspecified)	–	–	37.8	–	–
Cc1ccc(SCCC(=O)NC(C)(C)C)cc1	–	–	–	–	–
CC(C)(C)NCC(O)(c1ccc(Cl)cc1)c1ccc(Cl)cc1	–	–	–	–	–
Cc1ccc2nc(-c3ccc(C)s3)c(Nc3ccc4c(c3)OCCO4)n2c1	·	–	·	·	–
O=C(NNC(=O)c1ccc(NC(=O)c2ccccc2)cc1)c1ccc(F)cc1	–	–	–	–	–
Cc1ccc(S(=O)(=O)N2CCCCC2)cc1NC(=O)COC(=O)C1=COCCO1	–	38.0	–	–	–
Cc1cc(C)c(NC(=O)CN(C)S(=O)(=O)c2ccc3c(c2)n(C)c(=O)c(=O)n3C)c(C)c1	–	75	–	–	–
CN(C)S(=O)(=O)c1ccc(C(=O)OCCc2ccccc2)cc1	–	37	–	–	–
CCOC(=O)c1oc2ccccc2c1COC(=O)C(C)NC(=O)c1ccco1 (stereo unspecified)	–	–	–	–	–
C=C(C)CSc1nc2c(c(=O)[nH]c(=O)n2C)n1CCC(C)C	–	34.1	–	–	–
COc1ccc(-n2cc3c(c2-c2cccc(Br)c2)c(=O)n(C)c(=O)n3C)cc1OC	·	–	·	·	–
O=C(Nc1cccc(Cl)c1)N1CC2CCCN2c2ccccc21 (stereo unspecified)	·	–	·	·	·
Cc1ccc(N2CC(NC(=O)c3cc4ccccc4o3)CC2=O)cc1C (stereo unspecified)	·	–	·	·	–
CC(=O)Nc1ccc(S(=O)(=O)N2CCCN(S(=O)(=O)c3ccc(NC(C)=O)cc3)CC2)cc1	–	–	–	–	–
CC(=O)C1CCC2C3CC=C4CC(SC(=N)N)CCC4(C)C3CCC12C (stereo unspecified)	–	·	·	–	·
CC1CCN(CCCNC(=O)c2n[nH]c(=O)c3ccccc23)CC1	–	–	41	–	–
SMILES	D2 ag-1	D2 PAM-1	D2 antag	D2 PAM-2	D2 ag-2
CCOC(=O)N1CCN(C(=O)c2ccc(OC)c(OC)c2)CC1	–	–	–	–	–
COc1ccc(-n2cc(C(=O)NCc3ccccc3)c3ccccc3c2=O)cc1	·	–	·	·	–
CN1CCN(c2nc(-c3cccs3)nc3ccccc23)CC1	–	–	32	–	–
COc1ccc(NC(=O)N2CCN(C(=O)Nc3ccc(OC)cc3)CC2)cc1	–	–	–	–	–
CC(C)(C)c1ccc(Nc2n[nH]c3ccccc23)cc1	–	·	·	–	·
CC(=O)Oc1cccc(N2C(=O)c3cccc4c([N+](=O)[O-])ccc(c34)C2=O)c1	41.0	–	–	106.9	–
